Screens (PubChem BioAssay)
RE007 growth inh: less growth of the S. pombe RE007 Vpr strain; S. pombe RE007 Vpr strain, BacTiter-Glo ATP luminescence, 24 h; Potency, µM (titrated, usually from 92.2 µM), hits mostly inhibitors; actives 0.21% (n = 360,000); AID 651644; active = well fitted falling curve with a large enough effect; inconclusive = small, poorly fitted or top-dose-only effect; inactive = no such curve, though single readings can be large or run the other way; note: nearly all actives have a fitted effect of over 50% in size
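Fission yeast strain RE007, carrying one chromosomally integrated HIV-1 vpr copy, was seeded at OD 0.01 in PMG+AL medium with 23 nL pinned compound. After 24 h at 30 °C and 99% humidity, viability was read by BacTiter-Glo luminescence.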
TbPYK inhibitor: blocks Trypanosoma brucei pyruvate kinase; Q57TT1; TbPYK enzyme, Kinase-Glo Plus ATP luminescence, 45 min; Potency, µM (highest dose often 76.8 µM), usual class: inhibitors; actives 0.12% (n = 410,000); AID 624173; note: nearly all actives have a fitted effect of over 50% in size
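Readout: single end-point luminescence (Kinase-Glo Plus, 10 min). Reaction conditions were TbPYK/substrate plus 130 uM ADP, 45 min at RT, pH 7.2 TEA buffer. No-enzyme wells served as controls, and data were normalized before concentration-response fitting.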
Giardia FBPA inh: blocks Giardia fructose-bisphosphate aldolase activity | A8B2U2 | purified Giardia FBPA | Potency, µM (doses to about 59.6 µM), most hits filed as inhibitors | actives 0.71% (n = 290,000) | AID 2451; note: nearly all actives have a fitted effect of over 55% in size
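40 nM FBPA preincubated 10 min at RT with compound (up to 57.5 uM final), then substrate plus GAPDH/TPI/NAD/arsenate coupling and diaphorase/resazurin added. Fluorescence read after 20 min at RT, 525/598 nm.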
LmPK inhibitor: LmPK (Leishmania mexicana) enzyme inhibition; purified LmPK, Kinase-Glo ATP luminescence, 1 h; Potency, µM (top dose mostly 57.5 µM), actives largely listed as inhibitors; actives 0.37% (n = 290,000); AID 1721
Target sequence (Q27686 whole entry, looked up): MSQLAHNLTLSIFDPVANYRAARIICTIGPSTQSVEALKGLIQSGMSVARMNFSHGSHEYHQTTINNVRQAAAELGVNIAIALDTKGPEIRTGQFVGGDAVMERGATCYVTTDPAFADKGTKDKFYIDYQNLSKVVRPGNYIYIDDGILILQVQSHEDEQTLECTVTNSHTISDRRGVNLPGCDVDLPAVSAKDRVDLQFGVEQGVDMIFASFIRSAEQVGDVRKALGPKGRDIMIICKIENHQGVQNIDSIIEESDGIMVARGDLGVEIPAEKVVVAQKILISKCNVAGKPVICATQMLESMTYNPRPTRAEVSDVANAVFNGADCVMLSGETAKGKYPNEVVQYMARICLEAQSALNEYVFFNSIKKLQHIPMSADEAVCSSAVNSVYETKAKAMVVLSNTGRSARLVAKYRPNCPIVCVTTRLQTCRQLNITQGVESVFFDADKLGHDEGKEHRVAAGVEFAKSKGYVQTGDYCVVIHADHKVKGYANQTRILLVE
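Kinase-Glo luminescence read after 1 h RT reaction of 0.1 nM LmPK with 0.5 mM PEP and 0.1 mM ADP. Activity scaled between uninhibited and enzyme-free controls.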
Each line names hits and unclear results; the compound was inactive in the other large screens. Sampled rows, rich in hits. Any-hit rate of the full collection: about 0.95%. Unless noted, calls come from the whole dose curve; as a rule, active = well fitted curve in the direction sought with a large enough effect; inconclusive = small, poorly fitted or top-dose-only effect, or another doubt; inactive = no such curve, though single readings can be large; an effect the other way counts as inactive or inconclusive.

O=C1CC(N2CCC(O)(c3ccc(Br)cc3)CC2)C(=O)N1c1ccc(Cl)cc1 (stereo unspecified)	RE007 growth inh 10µM
CCCc1cc(C(=O)Nc2cccc(C(C)=O)c2)no1	none
O=C(OCC(=O)c1cccs1)c1ccccc1	LmPK inhibitor 16µM
Cc1ccc(/C=C2\C(=O)NC(=S)N(c3ccccc3F)C2=O)s1	TbPYK inhibitor 32µM
CC#CCC(C)[C@H](O)/C=C/C1[C@H](O)C[C@@H]2C/C(=C\CCCC(=O)O)C[C@H]12 (stereo partly specified)	none (no result: RE007 growth inh, Giardia FBPA inh, LmPK inhibitor)
COc1ccc(OC)c(-n2c(-c3ccc(O)cc3O)n[nH]c2=S)c1	TbPYK inhibitor inconclusive, LmPK inhibitor 8.9µM
CCCc1cc(C(=O)Nc2cccc(Cl)c2)no1	RE007 growth inh inconclusive, LmPK inhibitor 22µM
COc1cc(N=c2ssnc2Cl)c(OC)cc1Cl	RE007 growth inh inconclusive, TbPYK inhibitor 11µM, Giardia FBPA inh inconclusive
Oc1ccc(-c2n[nH]c(=S)n2-c2ccc3c(c2)OCCO3)c(O)c1	TbPYK inhibitor 2.8µM, LmPK inhibitor inconclusive (no result: RE007 growth inh)
S=c1[nH]nc(-c2ccc(Cl)cc2Cl)n1-c1ccc2c(c1)OCCO2	TbPYK inhibitor 6.3µM, LmPK inhibitor inconclusive
O=C(NCc1ccc(Cl)cc1)C(=O)Nc1cccc(Br)c1	none (no result: RE007 growth inh, Giardia FBPA inh, LmPK inhibitor)
Nc1ccccc1N=c1ssnc1Cl	TbPYK inhibitor inconclusive, Giardia FBPA inh inconclusive
S=c1[nH]nc(Cc2ccc(Cl)cc2)n1-c1ccc2c(c1)OCCO2	TbPYK inhibitor 2.8µM, LmPK inhibitor inconclusive
COC(=O)[C@@H]1CC[C@H](C)[C@@H](c2ccc(C)cc2)N1C(=O)c1ccc(/C=N\OC[C@@H](O)[C@H]2O[C@H]3OC(C)(C)O[C@H]3[C@@H]2O)cc1	none (no result: RE007 growth inh, TbPYK inhibitor, LmPK inhibitor)
Cc1cc(C)cc(OCCCn2c(CCNC(=O)C3CCCCC3)nc3ccccc32)c1	none (no result: RE007 growth inh, Giardia FBPA inh, LmPK inhibitor)
COc1ccc(C(=O)Oc2cccnc2)cc1	none
CCCc1cc(C(=O)NCc2cccnc2)no1	none
CO/C=C(/C(=O)OC)c1ccccc1Oc1cc(Oc2ccccc2C#N)ncn1	none (no result: RE007 growth inh, Giardia FBPA inh, LmPK inhibitor)
CN(Cc1ccco1)c1nc(-c2ccoc2)nc2ccccc12	none (no result: RE007 growth inh, TbPYK inhibitor, LmPK inhibitor)
COc1cccc(NC(=O)C2CC(=O)n3cnnc3S2)c1 (stereo unspecified)	RE007 growth inh 35µM, Giardia FBPA inh inconclusive
Fc1ccc(NC(=S)Nc2cccc3cnccc23)cc1	Giardia FBPA inh 2.8µM
CC(C)c1cnc2c(c1SCc1ccc([N+](=O)[O-])cc1)c(=O)n(C)c(=O)n2C	TbPYK inhibitor 10µM (no result: RE007 growth inh, Giardia FBPA inh, LmPK inhibitor)
CC(C)(C)C1=CC(=O)C(N2CCOCC2)=CC1=O	Giardia FBPA inh 1.8µM
CSC1=NSC2=NC(=O)/C(=C/c3coc4ccccc4c3=O)C(=N)N12	RE007 growth inh 40µM
COc1ccc(OC)c(-n2c(-c3cccc(S(=O)(=O)N(C)C)c3)n[nH]c2=S)c1	LmPK inhibitor inconclusive
CC1(C)CCC(=O)c2ccccc21	none (no result: Giardia FBPA inh, LmPK inhibitor)
Cc1ccc(/C=C2\C(=O)NC(=S)N(c3ccc(F)cc3)C2=O)s1	TbPYK inhibitor inconclusive
Cc1cc(C)nc(/N=c2/ssnc2Cl)c1	Giardia FBPA inh inconclusive
Cc1ccc(NS(=O)(=O)c2ccc(Br)s2)nc1	Giardia FBPA inh 7.9µM
CC(C)C[C@H](NC(=O)[C@H](CO)NC(=O)CNC(=O)[C@H](CCCCN)NC(=O)[C@H](CCCN=C(N)N)NC(=O)[C@H](C)NC(=O)[C@H](Cc1ccccc1)NC(=O)[C@@H](N)CCCN=C(N)N)C(=O)N[C@@H](CCCN=C(N)N)C(=O)N[C@@H](CCC(N)=O)C(=O)N[C@@H](CCCCN)C(=O)N[C@@H](CC(N)=O)C(=O)N[C@H](C(=O)O)C(C)C	none (no result: RE007 growth inh, TbPYK inhibitor, LmPK inhibitor)
COc1ccc(-c2noc(CN(C)CCC3CCCCO3)n2)cc1 (stereo unspecified)	RE007 growth inh inconclusive
CN(C)S(=O)(=O)c1cccc(NC(=S)Nc2cccc3cnccc23)c1	Giardia FBPA inh 2.5µM
CC(=O)Oc1cc(-c2coc3cc(OC(C)=O)c(OC(C)=O)c(OC(C)=O)c3c2=O)cc(OC(C)=O)c1OC(C)=O	Giardia FBPA inh 5.6µM (no result: RE007 growth inh, TbPYK inhibitor, LmPK inhibitor)
CCOC(=O)[C@H](CCc1ccccc1)N[C@H]1CCCN2CCC[C@@H](C(=O)O)N2C1=O	none (no result: RE007 growth inh, Giardia FBPA inh, LmPK inhibitor)
COc1cc(SSc2cc(OC)cc([N+](=O)[O-])c2N)c(N)c([N+](=O)[O-])c1	RE007 growth inh inconclusive, TbPYK inhibitor 2.8µM, Giardia FBPA inh inconclusive
OCC1(O)OC[C@@H](O)[C@H](O)[C@@H]1O (stereo partly specified)	none (no result: RE007 growth inh, Giardia FBPA inh, LmPK inhibitor)
COc1cc(OC)cc(C(=O)Nc2ccc(-n3cnnn3)c(C)c2)c1	LmPK inhibitor 14µM
O=S(=O)(c1ccc(Br)cc1)c1nnn2c1nc(NCCc1ccccc1)c1sccc12	none (no result: RE007 growth inh, Giardia FBPA inh, LmPK inhibitor)
COc1ccc(N2C(=O)CC(N3CCC(O)(c4ccc(Br)cc4)CC3)C2=O)cc1 (stereo unspecified)	RE007 growth inh 32µM
